Values joined by “and” are separate entries in the source; they are usually repeats but may differ in a detail not shown here. Equal entries are not always repeated.
Experiments:
[1] = target: Mitogen-activated protein kinase 3 (Homo sapiens) (UniProt P27361); conditions: at 1 µM;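 also: values are mean percent inhibition of MAPK3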
[2] = target: SRSF protein kinase 3 (Homo sapiens) (UniProt Q9UPE1); conditions: at 0.1 µM
[3] = target: SRSF protein kinase 3 (Homo sapiens) (UniProt Q9UPE1); conditions: at 1 µM
[4] = target: Mitogen-activated protein kinase 14 (Homo sapiens) (UniProt Q16539); conditions: at 0.1 µM
[5] = target: Mitogen-activated protein kinase 14 (Homo sapiens) (UniProt Q16539); conditions: at 1 µM
[6] = target: Mitogen-activated protein kinase 11 (Homo sapiens) (UniProt Q15759); conditions: at 0.1 µM
[7] = target: Mitogen-activated protein kinase 11 (Homo sapiens) (UniProt Q15759); conditions: at 1 µM
[8] = target: T1, Mitogen-activated protein kinase 13 (Homo sapiens) (UniProt O15264); conditions: at 0.1 µM
T1 sequence (whole entry): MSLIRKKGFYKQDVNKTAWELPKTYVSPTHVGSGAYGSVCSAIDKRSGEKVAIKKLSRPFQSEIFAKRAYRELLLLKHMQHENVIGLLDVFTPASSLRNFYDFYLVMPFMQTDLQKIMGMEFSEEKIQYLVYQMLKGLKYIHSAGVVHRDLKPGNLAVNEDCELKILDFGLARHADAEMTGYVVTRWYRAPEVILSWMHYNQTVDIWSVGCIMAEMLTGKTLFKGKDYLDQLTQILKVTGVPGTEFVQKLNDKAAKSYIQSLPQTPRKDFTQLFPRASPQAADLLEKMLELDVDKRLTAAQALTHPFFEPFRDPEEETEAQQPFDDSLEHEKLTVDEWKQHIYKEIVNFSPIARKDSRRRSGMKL

[9] = target: T1, Mitogen-activated protein kinase 13 (Homo sapiens); conditions: at 1 µM
[10] = target: T2, Mitogen-activated protein kinase 12 (Homo sapiens) (UniProt P53778); conditions: at 0.1 µM
T2 sequence (whole entry): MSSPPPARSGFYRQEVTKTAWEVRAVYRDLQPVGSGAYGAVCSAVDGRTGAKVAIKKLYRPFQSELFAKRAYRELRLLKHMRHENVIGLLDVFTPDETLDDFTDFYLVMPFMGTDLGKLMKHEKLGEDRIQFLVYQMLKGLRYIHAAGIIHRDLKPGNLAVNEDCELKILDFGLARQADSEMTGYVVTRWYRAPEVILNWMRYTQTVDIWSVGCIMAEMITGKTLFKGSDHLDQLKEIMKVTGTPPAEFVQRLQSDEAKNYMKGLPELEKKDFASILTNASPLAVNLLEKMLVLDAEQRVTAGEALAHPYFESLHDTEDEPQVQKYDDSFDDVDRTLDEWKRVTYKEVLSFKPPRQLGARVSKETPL

[11] = target: T2, Mitogen-activated protein kinase 12 (Homo sapiens); conditions: at 1 µM
[12] = target: SRSF protein kinase 1 (Homo sapiens) (UniProt Q96SB4); conditions: at 0.1 µM
[13] = target: SRSF protein kinase 1 (Homo sapiens) (UniProt Q96SB4); conditions: at 1 µM
[14] = target: Phosphatidylinositol 4,5-bisphosphate 3-kinase catalytic subunit alpha isoform (Homo sapiens) (UniProt P42336); conditions: at 0.1 µM
[15] = target: Phosphatidylinositol 4,5-bisphosphate 3-kinase catalytic subunit alpha isoform (Homo sapiens) (UniProt P42336); conditions: at 1 µM
[16] = target: T3, Phosphatidylinositol 4,5-bisphosphate 3-kinase catalytic subunit delta isoform (Homo sapiens) (UniProt O00329); conditions: at 0.1 µM
T3 sequence (whole entry): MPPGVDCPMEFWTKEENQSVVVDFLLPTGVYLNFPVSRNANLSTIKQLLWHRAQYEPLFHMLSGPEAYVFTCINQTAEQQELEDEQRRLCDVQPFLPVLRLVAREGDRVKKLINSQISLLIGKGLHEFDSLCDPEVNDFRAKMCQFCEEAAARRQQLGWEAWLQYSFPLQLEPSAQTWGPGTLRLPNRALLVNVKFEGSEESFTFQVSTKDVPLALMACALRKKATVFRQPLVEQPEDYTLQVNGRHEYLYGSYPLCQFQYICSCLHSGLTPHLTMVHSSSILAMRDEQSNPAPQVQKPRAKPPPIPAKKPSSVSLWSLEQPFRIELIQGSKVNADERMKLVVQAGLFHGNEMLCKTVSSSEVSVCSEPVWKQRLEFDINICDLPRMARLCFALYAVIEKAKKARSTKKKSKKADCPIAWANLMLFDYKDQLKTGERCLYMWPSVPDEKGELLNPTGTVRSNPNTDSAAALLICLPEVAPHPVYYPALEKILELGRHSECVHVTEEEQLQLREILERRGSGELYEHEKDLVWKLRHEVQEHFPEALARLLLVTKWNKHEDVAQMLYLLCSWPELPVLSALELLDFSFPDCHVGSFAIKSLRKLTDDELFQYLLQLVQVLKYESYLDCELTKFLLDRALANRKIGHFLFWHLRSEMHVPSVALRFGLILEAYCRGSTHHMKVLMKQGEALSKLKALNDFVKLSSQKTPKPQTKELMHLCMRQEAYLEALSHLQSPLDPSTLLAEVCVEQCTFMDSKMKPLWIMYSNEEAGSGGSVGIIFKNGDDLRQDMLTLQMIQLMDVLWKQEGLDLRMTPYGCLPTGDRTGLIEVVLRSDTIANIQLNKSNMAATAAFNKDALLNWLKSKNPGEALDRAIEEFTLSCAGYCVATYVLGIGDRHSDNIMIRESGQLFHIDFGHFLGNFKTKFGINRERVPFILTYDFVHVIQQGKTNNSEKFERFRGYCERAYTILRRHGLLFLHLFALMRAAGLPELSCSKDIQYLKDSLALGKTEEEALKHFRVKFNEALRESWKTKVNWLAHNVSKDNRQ

[17] = target: T3, Phosphatidylinositol 4,5-bisphosphate 3-kinase catalytic subunit delta isoform (Homo sapiens); conditions: at 1 µM
[18] = target: Phosphatidylinositol 4-kinase beta (Homo sapiens) (UniProt Q9UBF8); conditions: at 0.1 µM
[19] = target: Phosphatidylinositol 4-kinase beta (Homo sapiens) (UniProt Q9UBF8); conditions: at 1 µM
[20] = target: Sphingosine kinase 1 (Homo sapiens) (UniProt Q9NYA1); conditions: at 0.1 µM;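 also: mean percent inhibition of SPHK1 activity, measured within the GSK PKIS screening panel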
Sequence of Sphingosine kinase 1 (Homo sapiens) (Q9NYA1 whole entry): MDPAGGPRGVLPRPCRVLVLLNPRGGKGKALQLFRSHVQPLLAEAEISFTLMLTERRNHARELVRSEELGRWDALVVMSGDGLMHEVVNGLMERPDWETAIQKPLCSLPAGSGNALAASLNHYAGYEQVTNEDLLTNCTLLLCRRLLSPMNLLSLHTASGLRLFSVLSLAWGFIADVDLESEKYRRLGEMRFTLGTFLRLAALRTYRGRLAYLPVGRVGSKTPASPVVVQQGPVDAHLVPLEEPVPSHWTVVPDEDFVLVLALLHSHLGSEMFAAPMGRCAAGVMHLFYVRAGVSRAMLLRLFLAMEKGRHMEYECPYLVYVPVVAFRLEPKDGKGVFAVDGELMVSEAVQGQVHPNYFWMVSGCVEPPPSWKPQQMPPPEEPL

Sequence of SRSF protein kinase 1 (Homo sapiens) (Q96SB4 whole entry, canonical isoform): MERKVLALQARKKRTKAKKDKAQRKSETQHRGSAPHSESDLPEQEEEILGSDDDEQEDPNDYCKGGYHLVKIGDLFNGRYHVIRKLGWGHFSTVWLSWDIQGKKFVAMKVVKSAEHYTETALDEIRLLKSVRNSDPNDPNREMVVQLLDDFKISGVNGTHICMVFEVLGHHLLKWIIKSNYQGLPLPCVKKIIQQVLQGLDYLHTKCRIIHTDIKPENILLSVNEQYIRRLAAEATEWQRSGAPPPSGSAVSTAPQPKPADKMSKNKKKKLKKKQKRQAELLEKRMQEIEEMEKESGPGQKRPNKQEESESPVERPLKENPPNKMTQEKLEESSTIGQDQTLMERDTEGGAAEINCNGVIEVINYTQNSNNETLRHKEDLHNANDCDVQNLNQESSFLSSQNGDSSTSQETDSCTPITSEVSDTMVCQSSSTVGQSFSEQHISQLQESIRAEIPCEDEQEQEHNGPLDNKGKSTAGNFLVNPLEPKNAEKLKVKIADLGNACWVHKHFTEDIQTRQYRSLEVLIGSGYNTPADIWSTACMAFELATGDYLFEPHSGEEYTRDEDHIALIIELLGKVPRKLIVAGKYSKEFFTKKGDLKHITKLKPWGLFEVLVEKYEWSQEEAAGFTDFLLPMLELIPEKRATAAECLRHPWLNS
Sequence of Mitogen-activated protein kinase 3 (Homo sapiens) (P27361 whole entry): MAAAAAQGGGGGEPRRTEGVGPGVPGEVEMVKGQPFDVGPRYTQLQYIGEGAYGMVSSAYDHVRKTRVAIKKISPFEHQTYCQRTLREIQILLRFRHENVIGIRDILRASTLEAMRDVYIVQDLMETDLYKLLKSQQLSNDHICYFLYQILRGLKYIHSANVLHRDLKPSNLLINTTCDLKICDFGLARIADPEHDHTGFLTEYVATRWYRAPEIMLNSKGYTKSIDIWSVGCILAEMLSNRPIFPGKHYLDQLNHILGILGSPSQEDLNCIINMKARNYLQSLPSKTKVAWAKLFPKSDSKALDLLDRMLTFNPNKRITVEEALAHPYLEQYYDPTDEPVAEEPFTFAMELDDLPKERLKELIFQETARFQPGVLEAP
Sequence of SRSF protein kinase 3 (Homo sapiens) (Q9UPE1 whole entry): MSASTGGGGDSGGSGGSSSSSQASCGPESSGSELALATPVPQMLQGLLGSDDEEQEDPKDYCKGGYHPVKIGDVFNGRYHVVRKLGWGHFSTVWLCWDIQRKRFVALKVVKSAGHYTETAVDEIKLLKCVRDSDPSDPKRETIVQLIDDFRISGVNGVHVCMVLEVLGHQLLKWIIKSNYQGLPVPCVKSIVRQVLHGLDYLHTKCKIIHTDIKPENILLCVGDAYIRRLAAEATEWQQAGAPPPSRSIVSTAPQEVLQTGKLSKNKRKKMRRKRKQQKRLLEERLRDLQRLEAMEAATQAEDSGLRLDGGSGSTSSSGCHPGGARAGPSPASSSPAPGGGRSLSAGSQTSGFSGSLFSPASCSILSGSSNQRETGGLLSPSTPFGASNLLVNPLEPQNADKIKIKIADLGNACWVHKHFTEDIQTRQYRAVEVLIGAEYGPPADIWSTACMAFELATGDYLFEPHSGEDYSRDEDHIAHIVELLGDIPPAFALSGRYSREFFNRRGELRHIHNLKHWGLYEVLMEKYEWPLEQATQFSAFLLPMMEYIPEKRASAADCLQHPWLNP
Sequence of Phosphatidylinositol 4,5-bisphosphate 3-kinase catalytic subunit alpha isoform (Homo sapiens) (P42336 whole entry, canonical isoform): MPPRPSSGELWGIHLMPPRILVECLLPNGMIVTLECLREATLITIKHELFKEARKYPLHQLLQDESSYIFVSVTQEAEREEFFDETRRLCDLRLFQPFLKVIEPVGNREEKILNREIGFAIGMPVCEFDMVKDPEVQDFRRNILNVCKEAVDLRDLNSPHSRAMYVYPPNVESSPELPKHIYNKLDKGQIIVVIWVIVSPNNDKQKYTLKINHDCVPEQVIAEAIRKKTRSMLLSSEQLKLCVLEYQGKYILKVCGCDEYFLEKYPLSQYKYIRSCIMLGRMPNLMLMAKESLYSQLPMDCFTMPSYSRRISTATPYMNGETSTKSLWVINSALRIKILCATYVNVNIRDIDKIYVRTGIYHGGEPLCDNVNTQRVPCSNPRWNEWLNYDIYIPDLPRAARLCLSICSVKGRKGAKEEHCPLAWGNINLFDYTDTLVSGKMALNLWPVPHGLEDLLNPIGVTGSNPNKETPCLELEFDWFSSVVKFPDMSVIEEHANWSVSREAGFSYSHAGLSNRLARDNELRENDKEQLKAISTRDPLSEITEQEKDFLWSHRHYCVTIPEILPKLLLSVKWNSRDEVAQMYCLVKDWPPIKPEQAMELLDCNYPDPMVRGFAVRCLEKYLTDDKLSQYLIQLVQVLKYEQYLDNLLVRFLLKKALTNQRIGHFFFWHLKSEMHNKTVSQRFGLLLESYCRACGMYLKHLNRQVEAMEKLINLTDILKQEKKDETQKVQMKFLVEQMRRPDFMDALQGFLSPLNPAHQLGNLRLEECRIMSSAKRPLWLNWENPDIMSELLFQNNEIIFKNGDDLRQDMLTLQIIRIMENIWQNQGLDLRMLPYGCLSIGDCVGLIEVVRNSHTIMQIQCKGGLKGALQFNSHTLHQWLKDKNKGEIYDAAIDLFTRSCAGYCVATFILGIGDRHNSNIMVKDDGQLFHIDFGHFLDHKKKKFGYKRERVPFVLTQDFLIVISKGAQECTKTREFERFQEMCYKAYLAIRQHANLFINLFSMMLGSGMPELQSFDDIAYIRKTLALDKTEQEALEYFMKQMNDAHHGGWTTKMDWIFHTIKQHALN
Sequence of Mitogen-activated protein kinase 11 (Homo sapiens) (Q15759 whole entry): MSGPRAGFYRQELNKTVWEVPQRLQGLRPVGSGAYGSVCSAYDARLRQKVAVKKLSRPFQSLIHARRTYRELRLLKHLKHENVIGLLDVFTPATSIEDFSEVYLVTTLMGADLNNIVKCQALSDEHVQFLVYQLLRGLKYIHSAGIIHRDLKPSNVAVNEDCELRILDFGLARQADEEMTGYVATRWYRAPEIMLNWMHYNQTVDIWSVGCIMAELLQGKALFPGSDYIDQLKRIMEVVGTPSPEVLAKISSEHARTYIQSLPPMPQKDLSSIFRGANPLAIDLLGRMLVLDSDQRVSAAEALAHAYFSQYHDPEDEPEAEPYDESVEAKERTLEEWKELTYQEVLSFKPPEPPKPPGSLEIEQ
Sequence of Mitogen-activated protein kinase 14 (Homo sapiens) (Q16539 whole entry): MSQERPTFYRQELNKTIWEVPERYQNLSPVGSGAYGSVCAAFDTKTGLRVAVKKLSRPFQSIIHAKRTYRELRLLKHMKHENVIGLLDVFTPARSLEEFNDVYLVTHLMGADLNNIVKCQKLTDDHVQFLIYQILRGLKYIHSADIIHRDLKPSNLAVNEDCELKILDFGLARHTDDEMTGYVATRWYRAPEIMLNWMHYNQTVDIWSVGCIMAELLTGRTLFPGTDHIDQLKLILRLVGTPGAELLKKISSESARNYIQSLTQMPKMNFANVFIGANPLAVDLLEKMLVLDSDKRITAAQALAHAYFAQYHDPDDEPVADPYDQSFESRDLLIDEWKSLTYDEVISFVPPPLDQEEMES
Sequence of Phosphatidylinositol 4-kinase beta (Homo sapiens) (Q9UBF8 2-816 limits assumed): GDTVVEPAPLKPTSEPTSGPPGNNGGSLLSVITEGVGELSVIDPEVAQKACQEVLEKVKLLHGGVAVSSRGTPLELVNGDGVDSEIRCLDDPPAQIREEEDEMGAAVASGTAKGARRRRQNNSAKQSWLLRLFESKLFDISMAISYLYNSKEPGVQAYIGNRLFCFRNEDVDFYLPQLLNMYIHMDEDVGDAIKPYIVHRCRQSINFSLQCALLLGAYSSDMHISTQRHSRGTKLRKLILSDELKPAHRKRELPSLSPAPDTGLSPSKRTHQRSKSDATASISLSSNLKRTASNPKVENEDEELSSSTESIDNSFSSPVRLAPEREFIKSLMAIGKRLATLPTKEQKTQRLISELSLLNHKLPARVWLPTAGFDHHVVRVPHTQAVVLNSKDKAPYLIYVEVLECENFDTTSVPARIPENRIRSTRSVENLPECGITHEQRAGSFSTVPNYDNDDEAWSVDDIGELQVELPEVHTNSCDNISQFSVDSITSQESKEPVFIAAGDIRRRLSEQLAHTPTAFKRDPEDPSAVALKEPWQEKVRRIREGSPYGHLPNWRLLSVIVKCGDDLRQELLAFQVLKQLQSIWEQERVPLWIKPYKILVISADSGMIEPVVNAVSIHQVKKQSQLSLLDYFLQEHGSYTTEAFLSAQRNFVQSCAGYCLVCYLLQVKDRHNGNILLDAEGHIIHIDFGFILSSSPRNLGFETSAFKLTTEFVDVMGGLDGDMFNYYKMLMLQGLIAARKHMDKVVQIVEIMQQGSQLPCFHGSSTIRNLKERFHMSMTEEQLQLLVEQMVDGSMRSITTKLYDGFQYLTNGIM

| SMILES | inhibition [1] | inhibition [2] | inhibition [3] | inhibition [4] | inhibition [5] | inhibition [6] | inhibition [7] | inhibition [8] | inhibition [9] | inhibition [10] | inhibition [11] | inhibition [12] | inhibition [13] | inhibition [14] | inhibition [15] | inhibition [16] | inhibition [17] | inhibition [18] | inhibition [19] | inhibition [20] |
| --- | --- | --- | --- | --- | --- | --- | --- | --- | --- | --- | --- | --- | --- | --- | --- | --- | --- | --- | --- | --- |
| CC1=C(C(=O)Nc2ccc3[nH]nc(C)c3c2)C(c2ccc(C(F)(F)F)cc2)CC(=O)N1 (stereo not given) | 19.7% | 1.18% | -0.95% | 1.31% | 5.28% | -0.15% | 0.38% | 1.19% | 6.03% | -4.7% | 2.82% | -1.2% | -2.95% | 2.05% | 2.21% | 2.89% | 3.84% | 4.33% | -1.82% | 0.96% |
| COc1cc2c(cc1Nc1nc(Nc3cccc(F)c3C(N)=O)c3cc[nH]c3n1)N(C(=O)CN1CCN(C(C)C)CC1)CC2 | 3.92% | 4.88% | 0.53% | 5.02% | 6.81% | 2.96% | 3.23% | 0.14% | 2.89% | 1.49% | 2.81% | -3.13% | -1.66% | 0.54% | 0.15% | -1.97% | -0.26% | -0.22% | 0.87% | 0.42% |
| COc1ccc(-c2nn3ncccc3c2-c2ccnc(Nc3ccc(F)c(F)c3)n2)cc1 | 6.78% | -0.12% | 3.15% | 33% | 81% | 11.9% | 50.9% | 0.5% | 3.31% | 4.66% | 2.57% | -0.49% | 4.3% | 4.28% | 3.75% | 1.6% | 1.61% | -1.35% | -6.41% | -0.41% |
| O=C(O[C@H]1CN[C@H](C#Cc2cc3ncnc(Nc4ccc5c(ccn5Cc5cc(F)ccc5F)c4)c3s2)C1)N1CCOCC1 | 2.72% | -1.71% | -2.33% | 5.28% | 8.23% | 3.16% | 5.47% | 2.39% | 5.7% | 3.21% | 3.26% | -2.77% | -4.63% | 3.72% | 9.95% | 2.02% | 7.62% | -3.81% | -0.39% | 3.05% |
| O=C(Nc1n[nH]c2nnc(-c3cccnc3)cc12)C1CC1 | 0.8% | -0.02% | -4.68% | -0.2% | -1.37% | 0.57% | 2.39% | -0.07% | 5.16% | 0.25% | 3.03% | -1.16% | -0.28% | 0.13% | 1.26% | 1.05% | 1.67% | -1.26% | 3.04% | 1.36% |
| COc1cccc(Nc2nccc(-c3cnn4ncccc34)n2)c1 | 13.1% | -0.05% | 0.66% | 5.7% | 9.35% | 4.7% | 7.72% | 5% | 15.2% | 1.36% | 9.23% | -0.98% | 4.98% | 3.25% | 17% | 3.95% | 19.1% | -0.93% | 11.1% | 0.27% |
| NS(=O)(=O)c1ccc(N/N=C2\C(=O)Nc3cccc(CCc4ccncc4)c32)cc1 | -1.26% | -1.55% | -0.36% | 1.13% | 0.21% | 1.91% | 3.6% | 0.17% | -0.27% | 0.4% | 0.75% | -0.62% | -1% | 0.59% | 1.55% | 0.97% | 3.61% | 2.1% | 1.01% | 1.36% |
| CCn1c(-c2nonc2N)nc2cncc(C(=O)NCCNC)c21 | 5.7% | -3.21% | -0.69% | 7.83% | 6.55% | 4.08% | 3.55% | 5.75% | 5.07% | 3.86% | 4.44% | -1.97% | -2.66% | 4.3% | 2.53% | 0.31% | 1.82% | 1.26% | 0.69% | 0.59% |
| COC(=O)Nc1nc2ccc(Oc3ccc(NC(=O)Nc4cc(C(F)(F)F)ccc4F)cc3)cc2s1 | -0.75% | 0.81% | 9.68% | 18.9% | 63.7% | 7.18% | 51.5% | 0.05% | 0.18% | 0.98% | 2.85% | -1.59% | -2.01% | -0.49% | 2.51% | 1.44% | 6.58% | -2.75% | -0.16% | -0.71% |
| Nc1ncnc2occ(-c3ccc(NC(=O)Nc4cc(C(F)(F)F)ccc4F)cc3)c12 | 2.88% and -1.29% | 9.33% and 10.1% | 49.1% and 43.5% | 8.71% and -2.42% | 36.6% and 20.3% | 6.21% and 3.71% | 39% and 32.9% | 5.66% and 0.72% | 29.3% and 17.7% | 15% and 4.47% | 52% and 44.9% | 1.86% and 3.34% | 28.9% and 22% | 0.21% and -1.3% | 1.36% and 0.28% | 1.09% and -2.88% | 2.46% and -0.2% | 0.95% and 17.2% | 10.9% and 7.67% | 3.31% and 0.73% |
| COc1cc(N2CCN(C(C)C)CC2)ccc1Nc1nc(Nc2cccc(F)c2C(=O)O)c2cc[nH]c2n1 | 5.94% | -1.11% | 3.96% | 6.33% | 9.12% | 3.15% | 5.38% | 4.97% | 4.09% | 0.95% | 1.52% | -1.29% | 5.69% | 2.86% | 4.42% | -0.59% | -3.11% | 2.44% | 0.72% | -1.3% |
| c1ccc(-c2n[nH]cc2-c2ccnc(-c3ccc(OCCn4ccnc4)cc3)c2)nc1 | 1.75% | -3.24% | -1.72% | 9.4% | 36.8% | 1.39% | 9.38% | 0.51% | 0.99% | 1.96% | 0.72% | 0.42% | -0.94% | 0.67% | 3.3% | 1.43% | 1.91% | -2.63% | 7.03% | 2.34% |
| NS(=O)(=O)c1cccc(N/C=C2\C(=O)Nc3ccccc32)c1 | 1.27% | -0.21% | 0.27% | 7.96% | 13.5% | 6.33% | 9.54% | 1.07% | 5.02% | 1.32% | 2.84% | -2.16% | -4.31% | 4.33% | 7.3% | 4.26% | 7.6% | -1.97% | 2.07% | 7.2% |

Reference: ChEMBL document CHEMBL1961873, “Compounds: GSK PKIS; Assays: Nanosyn kinase panel” (2012)
